ALDH1A1 block – blocks purified human ALDH1A1 activity. Potency, µM (highest dose often 75.3 µM), for inactives: at the top dose activity, negative = inhibition, usual class: inhibitors. actives 7.3% (n = 220,000). Purified ALDH1A1, NADH fluorescence, propionaldehyde substrate. P00352;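 further: plate controls were no enzyme wells and a reference inhibitor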
Target sequence (P00352 whole entry, looked up): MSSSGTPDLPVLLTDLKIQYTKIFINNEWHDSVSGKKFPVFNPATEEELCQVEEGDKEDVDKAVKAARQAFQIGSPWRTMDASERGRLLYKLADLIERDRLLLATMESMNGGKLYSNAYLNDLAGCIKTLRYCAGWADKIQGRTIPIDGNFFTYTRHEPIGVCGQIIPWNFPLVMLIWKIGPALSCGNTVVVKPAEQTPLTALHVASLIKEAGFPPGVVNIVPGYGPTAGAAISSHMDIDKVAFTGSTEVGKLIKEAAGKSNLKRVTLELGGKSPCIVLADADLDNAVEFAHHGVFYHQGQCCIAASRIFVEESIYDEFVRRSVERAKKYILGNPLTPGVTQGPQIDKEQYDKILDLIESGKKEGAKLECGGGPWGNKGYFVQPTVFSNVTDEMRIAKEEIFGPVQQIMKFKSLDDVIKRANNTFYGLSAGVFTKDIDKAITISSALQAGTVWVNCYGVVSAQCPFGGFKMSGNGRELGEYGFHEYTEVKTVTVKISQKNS
Lamin A splicing – changes lamin A minigene splicing in HeLa cells; HeLa LMNA splicing GFP/RFP minigene ratio, 48 h; Potency, µM (titrated, usually from 46.1 µM), for the others: top-dose ratio change, negative = inhibition, hits mostly inhibitors; actives 0.01% (n = 200,000); AID 1487; active means well fitted inhibition curve with a large enough effect in the signal ratio, with a control signal flat, not every such curve was filed as active; inconclusive means small, poorly fitted or top-dose-only effect, or effect the other way, or a change in a side signal; the % refers to the signal ratio
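S3 HeLa cells stably expressing lamin A-EGFP splicing minigene plus DsRed2, 600 cells/well, 48 h compound exposure at 37C. Laser-scanning cytometry; analysed as GFP (500-530 nm)/RFP (575-640 nm) total intensity ratio; 0.5% DMSO vehicle.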
HPGD inh – blocks human HPGD enzyme activity; P15428; purified HPGD, NADH fluorescence kinetic, PGE2 substrate; Potency, µM, inactives show at the top dose activity change, negative = inhibition, actives largely listed as inhibitors; actives 4.3% (n = 150,000); AID 894
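20 nM HPGD preincubated 15 min at room temperature with compound in 50 mM Tris-HCl pH 8, 0.01% Tween 20. Started with 1 mM NAD+ and 30 uM prostaglandin E2; NADH fluorescence (360/450 nm) read 5 times over 30-s intervals, last minus first.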
IMPase Li inh – membrane-permeable IMPase blocker, potentiated with lithium | actives 0.35% (n = 210,000) | Potency, µM (top dose mostly 59.4 µM), without a hit: top-dose activity, negative = IMPase inhibition, usual class: inhibitors | CHO-M1 cells, IP1 TR-FRET (IP-One), carbachol + lithium; active means well fitted curve in the direction sought with a large enough effect; inconclusive means small, poorly fitted or top-dose-only effect, or another doubt; inactive means no such curve, though single readings can be large; an effect the other way counts as inactive or inconclusive;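 further: IP1 builds up when IMPase is blocked and the TR-FRET signal falls; plate controls were basal vehicle for no effect and high inhibitor control for full effect; nearly all actives have a fitted effect of over 50% in size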
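Concentration–response in CHO-M1 cells, lithium-potentiated; 30 min at 37C. IP1 detected by competitive TR-FRET after 10 min lysis at RT. Hill-fitted AC50.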
KinaseGlo FLuc – Kinase-Glo luciferase inhibition (counter-screen) | Potency, µM (series often up to 38.3 µM), for the others: at the top dose activity change, negative = inhibition, most hits filed as inhibitors | actives 0.28% (n = 200,000) | Q27757 | Kinase-Glo luciferase, ATP luminescence, 8 min; active means well fitted curve in the direction sought with a large enough effect; inconclusive means small, poorly fitted or top-dose-only effect, or another doubt; inactive means no such curve, though single readings can be large; an effect the other way counts as inactive or inconclusive; further: nearly all actives have a fitted effect of over 60% in size
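Light output from Kinase-Glo luciferase with luciferin and 10 uM ATP in 50 mM imidazole pH 7.2, KCl, MgCl2, Tween 20, BSA; compound pin-delivered, 8-min ambient incubation, then luminescence read.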
An asterisk follows results filed as active; ? = inconclusive; / = not tested or not shown; [ ] = remark or other dose. Hits are enriched below; roughly 9% of the tested compounds scored in any of these assays. Unless noted, the call rests on the fitted dose curve; in most records, active means well fitted inhibition curve with a large enough effect (not every such curve was filed as active); inconclusive means small, poorly fitted or top-dose-only effect, or another doubt; inactive means no such curve, though single readings can be large or run the other way. Unless noted, on the % scale 0 is the no-effect control and ±100 the full control effect; potency means the concentration at half of the fitted maximal effect.

SMILES	ALDH1A1 block	Lamin A splicing	HPGD inh	IMPase Li inh	KinaseGlo FLuc
C=CCn1cc(/C=N/N2C(=O)C3C4C=CC(C4)C3C2=O)c2ccccc21 (stereo not drawn)	25µM*	11%[46 µM]	/	7%	-1%
CC(C)CCN1CN(S(=O)(=O)c2cccs2)c2nc3ccccc3nc21	28µM*	2%	-7%	17%[38.3 µM]	-1%
CCOC(=O)CN1C(c2ccc(O)cc2)Nc2ccc(Br)cc2C1c1ccccc1 (stereo not drawn)	-14%	?	-9%	12%	-1%
COc1ccc(C2=C(c3ccc([N+](=O)[O-])cc3)C(=O)OC2)cc1	4%	/	/	4%	-3%
COc1ccc(NCC(=O)N/N=C(\C)c2cc3ccccc3o2)cc1	25µM*	/	/	32%	-3%
O=C(/C(=N\Nc1ccccc1)Sc1nnnn1-c1ccccc1)c1ccccc1	1.4µM*	15%	-16%	14%	1%
CCN(C(=O)COC(=O)c1cc([N+](=O)[O-])ccc1N1CCCCC1)C1CCS(=O)(=O)C1 (stereo not drawn)	14µM*	/	/	4%	-2%
O=[N+]([O-])c1cc([N+](=O)[O-])c(N2CCCCCC2)cc1NCCO	2.2µM*	20%	-10%	2%[38.3 µM]	1%
O=C(NCC1CCCO1)c1csc(Nc2cccc3ccccc23)n1 (stereo not drawn)	-9%	?	/	11%	13µM*
Cc1oc2cc(O)cc(O)c2c(=O)c1-c1ccc2c(c1)OCCCO2	16µM*	?	-29%	16%[38.3 µM]	-4%
Cc1occc1C(=O)N1CCN(C(c2ccccc2)c2ccccc2)CC1	?	-20%	-22%	65%[38.3 µM]	3%
COc1ccc(OC)c(C(=O)c2ccc(C(=O)Nc3cccc4ccccc34)cc2)c1	?	?	-7%	5%	1%
CC(C)(C)C1CCc2c(sc(NC(=O)C3CCCO3)c2C(N)=O)C1 (stereo not drawn)	?	18%	-9%	6%[38.3 µM]	0%
CC(C)(C)NC(=O)C(c1ccncc1)N(Cc1cccs1)C(=O)Cn1nnc(-c2cccs2)n1 (stereo not drawn)	4.5µM*	-19%	-20%	15%[38.3 µM]	-2%
CC(C)(C)c1cc(CSC(=S)NC2CCS(=O)(=O)C2)c(Br)c(C(C)(C)C)c1 (stereo not drawn)	-9%	/	/	18%	-5%
CCn1cnc2c(cnn2-c2ccccc2)c1=O	-12%	?	-18%	-9%[38.3 µM]	-5%
CS(=O)(=O)N1CCN(c2ccc([N+](=O)[O-])c(N3CCOCC3)c2)CC1	-10%	5%	-12%	1%[38.3 µM]	-8%
Cc1noc(C)c1CSc1nc2ccccc2n1CCc1ccccc1	28µM*	-7%	-28%	22%[38.3 µM]	-2%
O=C(CCCSc1nc(-c2ccco2)cc(C(F)(F)F)n1)Nc1ccc2c(c1)OCO2	16µM*	?	20µM*	3%[38.3 µM]	1%
COc1cccc(/C=N/N2C(=O)CSC2=S)c1O	7.1µM*	?	25µM*	23%	-5%
COCc1nnc(NC(=O)CSc2ccccc2)s1	3%	3%	-4%	6%[38.3 µM]	-6%
COc1ccc(C(Nc2ccccn2)c2oc(CO)cc(=O)c2O)cc1 (stereo not drawn)	?	-4%	?	3%	-4%
CC(=O)N1CCN(C2=NC(=O)C(=C3CCCCC3)S2)CC1	13µM*	-17%	-9%	2%	4%
CCC1=C2CC[C@H]3C(=O)NC(=O)[C@H]3[C@H]2[C@@]2(Cc3ccccc3)C(=NCC3CC3)OC(=O)N2C1=O	-1%	/	-6%	-3%	-3%
COc1ccc(Nc2ncnc3ccccc23)c(OC)c1	10µM*	-13%	?	8%	-7%
SMILES	ALDH1A1 block	Lamin A splicing	HPGD inh	IMPase Li inh	KinaseGlo FLuc
CCn1cnc2sc(C(=O)N(Cc3ccc(N(C)C)cc3)Cc3ccco3)c(C)c2c1=O	8.9µM*	?	-14%	26%[38.3 µM]	3%
CCOC(=O)c1c(C)n(C)c2ccc(O)c(CN3CCC(C)CC3)c12	-8%	0%	2%	29%[38.3 µM]	4%
COC(=O)c1ccc(C(=O)OC)c(NC(=O)CN2CCN(c3ccccc3OC)CC2)c1	?	-10%	-20%	4%	4%
CCOC(=O)N1CCN(Cc2nc3c(c(=O)[nH]c(=O)n3C)n2Cc2ccccc2C)CC1	?	4%	-3%	14%[38.3 µM]	3%
Cc1cccc(NC(=O)COC(=O)CCc2ccc(S(=O)(=O)N3CCOCC3)cc2)c1C	3.5µM*	/	/	-9%	4%
O=C(Cc1ccccc1)NCC(=O)OCC(=O)c1cccc([N+](=O)[O-])c1	16%	-8%	-5%	-15%	6%
CC1(C)CC2c3cccc(C(=O)O)c3C(=O)N2c2c1ccc1ccccc21 (stereo not drawn)	-3%	-5%	-8%	3%	0%
Cc1ccc(CNC(=O)CCNS(=O)(=O)c2ccc3c(c2)CCCC(=O)N3)cc1	/	-5%[46 µM]	/	/	/
CNC(=O)NC(=O)C(C)OC(=O)CCCSc1nc2ccccc2s1 (stereo not drawn)	4%	-1%	-7%	2%	-3%
Cc1nn(C)c(N)c1-c1ccccc1	8%	/	/	3%	-2%
COc1ccc(NC(=S)Nc2cccc([N+](=O)[O-])c2)cc1	-3%	-5%	-7%	2%[38.3 µM]	1%
Cc1cc(C(=O)NCCC(c2ccccc2)c2ccccc2)c(C)o1	-14%	-7%	-10%	39%[38.3 µM]	-2%
Cc1ccnc(NC(c2ccccc2O)c2oc(CO)cc(=O)c2O)c1 (stereo not drawn)	13µM*	/	/	8%	-1%
O=C(CCS(=O)(=O)c1ccc(Br)cc1)Nc1ccc2c(c1)OCO2	?	6%	-7%	3%	-3%
Cc1c(Cl)cccc1NC(=O)c1ncoc1-c1ccco1	/	-11%[46 µM]	/	/	/
COc1ccc(C(=O)CSc2nnc(-c3ccc(S(=O)(=O)N4CCOCC4)cc3)o2)cc1	0.5µM*	2%	-12%	?	-1%
CC(=O)N[C@H]1[C@@H](O[C@@H](C)C(=O)O)[C@H](O)[C@H](CO)O[C@@H]1O	5%[20.9 µM]	-6%	1%	8%	-1%[17.1 µM]
O=C(NC1CCCC1)C1CCN(c2nccs2)CC1	1%	-12%	14µM*	-1%	-2%
COc1ccc(/C=N/NC(=O)CSc2n[nH]c(=O)[nH]c2=O)cc1	-15%	-6%	20µM*	-3%	5%
C=CCn1c(-c2csc(-c3ccc(Cl)cc3)n2)n[nH]c1=S	?	1%	-24%	6%[38.3 µM]	-4%
Cc1ncc(CSc2ccccc2N)c(CO)c1O	1%[13.5 µM]	/	-13%	4%	-3%[7.66 µM]
CCOc1ccc(/C=C/C2=Cc3c(sc(NC(=O)CSc4n[nH]c(N)n4)c3C#N)C(C)(C)C2)cc1	25µM*	?	?	-4%[38.3 µM]	-5%
O=C(NCc1ccccc1)c1cccc(NS(=O)(=O)c2cccc3cccnc23)c1	0.5µM*	-5%	-2%	-3%	1%
O=C(/C=C/c1cccc([N+](=O)[O-])c1)NCCSCc1ccccc1Cl	13µM*	?	-22%	10%	0%

From PubChem
